# Source: PubChem BioAssay
# Mot1-301 SUMO: SUMOylation pathway inhibition by Mot1-301 growth rescue. growth rescue, % at 18.8 µM. S. cerevisiae Mot1-301 growth rescue, ATP luminescence, 38.5C; percent above DMSO median, 100 means doubled. 320,000 tested, 1% active;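 active = every valid replicate shows activation above 250% relative to neutral control wells; inactive = the rest, any valid replicate at or below 250%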
# ARNT TACC3 PPI: disruptors of human ARNT/TACC3 interaction; AlphaScreen His-ARNT PAS-B/GST-TACC3 binding, luminescence; TACC3 fragment carries E629A point mutation; inhibition, % at 9.99 µM; 390,000 tested, 0.66% active; AID 623870;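 active = mean inhibition of replicates at least 50% and at least half of replicates each reaching 50%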
# aDG glyco act: alpha-DG glycosylation activation; Pro5-aDG cells, alpha-DG glycosylation AlphaScreen (IIH6); 0% Pro5, 100% B10-LARGE cell signal; activation, % at 10 µM; 360,000 tested, 0.22% active; AID 624168;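 active = activation of at least 8% versus controls, or a plate z-score of at least 8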;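 note: Pro5 are CHO cells carrying HIG-tagged alpha-DG that lacks glycosylation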
# AI-2 QS modul: Vibrio harveyi AI-2 quorum sensing modulation. Vibrio harveyi JMH597 AI-2 luminescence/OD600 ratio, 9 h; active compounds read low; strain lacks LuxN and CqsS sensors; 0 = neutral-control median. activity change, % at 7.5 µM. 300,000 tested, 0.4% active; in the data active = activity change below about -75%, passing the limit was not always enough;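 note: luminescence divided by OD600 gain over 9 h not by final OD600 alone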
# Bfl-1 A1 inh: inhibitors of the anti-apoptotic protein A1, read as caspase activation | MEF A1-2A-BIM cells, Caspase-Glo 3/7 luminescence, 3 h; percent of clofoctol response, vehicle zero | AID 2462 | 330,000 tested, 0.066% active | caspase activation, % (test concentration not listed);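 active = over half of replicate activation scores above 10%, or exactly half above 10 with the replicate mean above 10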
# Hits are given with their value; – = inactive; ? = inconclusive; · = no result given; + = active, no number. An excerpt weighted towards active compounds, which were near 1.8% of everything screened.
SMILES,Mot1-301 SUMO,ARNT TACC3 PPI,aDG glyco act,AI-2 QS modul,Bfl-1 A1 inh
COC(=O)C12CCC(C)(c3nc4ccccc4nc31)C2(C)C (stereo unspecified),–,–,–,–,–
Cc1ccc(C(=O)CCc2ccc(N)cc2)cc1,318.1,–,–,–,–
C[C@H](NC(=O)c1nc[nH]c1C(=O)N1CCN(C(=O)OC(C)(C)C)CC1)c1ccccc1,–,–,–,·,–
O=C(Nc1ccc(N2CCCC2)cc1)C(Cl)c1ccccc1 (stereo unspecified),–,+,–,–,–
COc1ccc(C(=O)NC(C)c2nnc(SCC(=O)NC3=NCCS3)n2C)cc1 (stereo unspecified),–,–,–,–,–
S=C(NN=C(c1ccccc1)c1ccccn1)N(Cc1ccccn1)Cc1ccccn1,·,66.3,–,·,·
CN(Cc1cnn(C)c1)C(=O)C1CCC(=O)N(Cc2cccc(F)c2)C1 (stereo unspecified),–,–,–,–,–
Cc1ccc(S(=O)(=O)CCc2ccccn2)cc1,–,–,–,–,–
Cc1ccc(SCc2ccc(C(=O)N3CCCCC3)cc2)cc1,–,·,–,–,–
CC(C)(C)S(=O)(=O)c1cnc(-c2ccccn2)nc1N,–,59,–,–,–
C/C(=N\NC(=O)c1ccc2nc[nH]c2c1)c1ccc([N+](=O)[O-])cc1,–,·,·,–,–
O=C(Nc1ccccc1N1CCCCC1)c1ccc(Cl)cc1,–,–,–,–,7.3
O=C(CN1C(=O)NC2(CCCCCCC2)C1=O)NC(=O)NCc1ccco1,337,–,–,–,–
Cc1cc(NC(=O)COc2cccc3cccnc23)no1,·,·,·,–,·
c1ccc(-c2sc3ccccc3c2-c2ccc(OCCN3CCOCC3)cc2)cc1,407,–,–,·,–
COc1cc(/C=N\NC(=O)CC#N)ccc1OC/C=C/c1ccccc1,–,68.7,–,–,–
COc1ccc(S(=O)(=O)Nc2c(C)n(C)n(-c3ccccc3)c2=O)cc1C(=O)O,273.8,–,–,–,–
Cc1ccc(C)c(S(=O)(=O)Nc2ccc(O)c3ccccc23)c1,–,–,4.3,–,–
NS(=O)(=O)c1cccc(NC(=O)COC(=O)c2cc(Cl)ccc2[N+](=O)[O-])c1,–,–,–,-79,–
COc1ccc(NC(=O)N[C@H]2CC[C@H](CCn3cc(-c4ccccn4)nn3)O[C@H]2CO)cc1,·,–,·,·,·
CC(C)NC(=S)N/N=C/c1cc(Br)ccc1O,–,53,–,–,–
COC(=O)N/N=C/c1cc(Br)ccc1O,–,–,–,–,–
O=C(O)CC1S/C(=N/N=C/C=C/c2ccccc2[N+](=O)[O-])NC1=O (stereo unspecified),–,34.4,–,–,–
Cc1cccc(Nc2nc3c(S(=O)(=O)c4ccccc4)nnn3c3ccccc23)c1,–,–,–,–,7.4
Cc1ccc(C(=O)NCCCNC(=O)COc2ccc(C)c(C)c2)cn1,289,–,–,–,–
SMILES,Mot1-301 SUMO,ARNT TACC3 PPI,aDG glyco act,AI-2 QS modul,Bfl-1 A1 inh
CC(C)c1ccc(C(C(=O)NC2CCCC2)N(C(=O)CNC(=O)c2ccco2)c2cccnc2)cc1 (stereo unspecified),–,·,–,–,–
CCOc1cc(C2NC(=O)NC(C)=C2C(=O)OC(C)CC)cc(Br)c1O (stereo unspecified),–,–,–,–,–
CC(C)Oc1ccc(CCNC(=O)CC2C(=O)NCCN2C)cc1 (stereo unspecified),–,–,–,–,–
COc1ccccc1CNC(=O)COC(=O)c1ccc(NC(N)=O)cc1,325.3,–,–,–,–
Cc1cccn2c(=O)c(C=NCCO)c(Nc3ccc(Cl)cc3)nc12,–,·,·,–,–
O=C(Nc1cccnc1)c1ccc([N+](=O)[O-])s1,–,·,9.7,·,–
COc1ccc(NC(=O)CN2C(=O)C(C)SC(C)C2=O)cc1 (stereo unspecified),–,·,–,–,–
COc1ccc(OC)c(NC(=O)Cc2coc3ccc4ccccc4c23)c1,497.0,–,–,–,–
COC(=O)c1cccc(-c2ccc(C(c3c(C)[nH][nH]c3=O)c3c(C)[nH][nH]c3=O)o2)c1,–,63.7,–,–,–
COCCNC(=O)C1CCCN(C(=O)c2cc(C)nn2C(C)(C)C)CC1 (stereo unspecified),·,·,–,·,·
O=C(NCc1ccccc1)C1CC(=O)N(C2CCCCC2)C1 (stereo unspecified),318,–,–,–,–
CCC(=O)Nc1ccc(C(=O)Cn2ncc(Cl)c(Cl)c2=O)cc1,–,–,–,–,–
CCCCc1ccc(NC(=O)CC(C)(C)C)cc1,–,–,–,-76,–
COc1ccc(Cc2nnc(N/N=C/c3ccc(O)cc3)[nH]c2=O)cc1OC,–,92,–,?,–
Cc1cc(NC(=O)CN2C(=O)c3ccccc3S2(=O)=O)no1,–,–,–,–,–
CC(=O)N1CCc2cc(S(=O)(=O)NCCC(=O)NCCc3ccc(Cl)cc3)ccc21,–,–,–,–,–
Cc1ccc(CNC(=O)CSc2ccc(-c3ccccn3)nn2)cc1,–,–,–,–,–
CCC(=O)c1ccc(OCC(=O)Nc2ccccc2N2CCCCC2)cc1,–,–,–,–,–
O=C(Cc1cccs1)NCc1ccc(Cl)cc1,–,–,–,–,–
COCCSc1ccccc1C(=O)Nc1ccc(Cl)cn1,–,–,–,–,–
O=C(/C=C/c1ccc(S(=O)(=O)N2CCOCC2)cc1)NCc1ccc(Cl)cc1,–,14,–,–,–
CCOc1ccc(NC(=O)CSc2nnnn2-c2ccc(C(N)=O)cc2)cc1,264,–,–,–,–
O=C(CSc1nnc2ccc(-c3ccccn3)nn12)Nc1ccc(F)cc1F,–,–,–,–,–
CC(C)NC(=O)N(C)C[C@@H]1Oc2ccc(NC(=O)Cc3ccccc3)cc2C(=O)N([C@@H](C)CO)C[C@H]1C,·,–,·,·,·
CC(C)C(=O)NC(c1cccc([N+](=O)[O-])c1)c1c(O)ccc2ccccc12 (stereo unspecified),–,–,–,–,–
SMILES,Mot1-301 SUMO,ARNT TACC3 PPI,aDG glyco act,AI-2 QS modul,Bfl-1 A1 inh
Oc1c(C(Nc2nc3ccccc3s2)c2ccco2)ccc2cccnc12 (stereo unspecified),–,–,–,–,–
CCCNC(=O)N(C)C[C@@H]1[C@@H](c2ccccc2)[C@H](CO)N1C(=O)c1ccccc1,·,–,·,·,·
Cc1ccc(S(=O)(=O)c2cnc3cc(C)nn3c2N)cc1,–,–,–,-89.9,–
CSc1nc(C)cc(OCC(=O)N/N=C/c2ccccc2O)n1,–,49,–,–,–
O=c1c2c(-c3ccccc3)csc2ncn1/N=C/c1ccc(O)c([N+](=O)[O-])c1,–,–,–,–,–
CC(C)(C)C(=O)Nc1ccc(S(=O)(=O)c2ccc(NC(=O)C(C)(C)C)cc2)cc1,320,–,–,–,–
Cc1ccc(S(=O)(=O)NNC(=O)C(=O)NNc2ccccn2)cc1,–,63,–,–,–
C#CCOCCOCCOCCNc1nc(N2CCN(C(=O)[C@H](CCC(=O)O)n3cc([C@@H](N)CCCCN)nn3)CC2)nc(N2CCN(C(=O)[C@H](CCC(=O)O)n3cc([C@@H](N)CCCCN)nn3)CC2)n1,–,–,–,·,–
COCCN=c1scc(-c2cccs2)n1/N=C/c1ccc(O)c(O)c1O,–,63.6,–,–,–
CO[C@H]1CN(C)C(=O)c2ccc(NS(C)(=O)=O)cc2OC[C@@H](C)N(CC2CCOCC2)C[C@@H]1C,·,–,·,·,·
